From PubChem BioAssay
Compounds with a hit are over-represented: about 2.4% of the library has one in this group of screens.
D2 PAM-1: HTS Assay for Positive Allosteric Modulators of the Human D2 Dopamine Receptor: Primary Screen for Potentiators. D(2) dopamine receptor (Homo sapiens), P14416. HEK293 T-REx D2, calcium flux, EC20 dopamine potentiation. potentiation, % at 10 µM. 340,000 tested, 0.34% active;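 active = potentiation over 3 SD above the plate norm, cut at about 30% in these data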; note: 0% is about no effect
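Potentiation of an EC20 dopamine calcium response is measured in a force-coupled, tetracycline-inducible Hek293 Trex D2 line. Compound-only kinetic reads over 180 s flag agonists before dopamine addition.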
D2 ag-1: Beta-Arrestin HTS for Positive Allosteric Modulators of the Human D2 Dopamine Receptor: Agonists. D(2) dopamine receptor (Homo sapiens), P14416. DiscoveRx PathHunter D2 beta-arrestin, luminescence, 90 min; 100% = 57 uM dopamine signal. activation, % (concentration not given with the values). 360,000 tested, 0.084% active. AID 624465, 2012; in the data active = activation above about 40%; inconclusive = between about 15% and that limit
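DiscoveRx PathHunter D2 beta-arrestin cells (2,100/well) attached overnight, then compound-stimulated 90 min at 37 C in HBSS/10 mM HEPES/0.1% Tween-20 buffer; beta-galactosidase complementation read by luminescence after 1 h at ambient temperature. Dopamine 57 uM final (EC100) as control.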
D2 PAM-2: Beta-Arrestin HTS for Positive Allosteric Modulators of the Human D2 Dopamine Receptor: Potentiators. D(2) dopamine receptor (Homo sapiens), P14416. DiscoveRx D2 beta-arrestin cells, luminescence, 90 min; 100% = 57 uM dopamine signal. potentiation, % (concentration not given with the values). 360,000 tested, 0.23% active; in the data active = potentiation above about 50%; inconclusive = mostly about 30% to 49%
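D2 cells co-treated with compound plus 50 nM dopamine (EC20) for 90 min at 37 deg C to detect potentiation. Beta-arrestin recruitment was read as enzyme-fragment luminescence after 1 h at ambient temperature. Full response was set by 57 uM dopamine.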
D2 antag: HTS Assay for Allosteric Antagonists of the Human D2 Dopamine Receptor: Primary Screen for Antagonists; HEK293 TREx D2 cells, calcium flux, dopamine EC80; inhibition, % at 10 µM; 340,000 tested, 2% active; AID 485344, 2010; in the data active = inhibition above about 30%; inactive = below that, where a call was filed; note: 0% is about no effect
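Overnight-induced (tetracycline, 30 C) HEK293 T-REx cells carrying force-coupled D2 receive a no-wash calcium dye, then compound, then EC80 dopamine at 180 s; signals are read kinetically throughout.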
D2 ag-2: HTS Assay for Allosteric Agonists of the Human D2 Dopamine Receptor: Primary Screen for Agonists; HEK293 T-REx D2 cells, calcium flux agonist mode; D(2) dopamine receptor (Homo sapiens), P14416; 340,000 tested, 0.53% active; activation, % at 2 µM;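 active = activation over 3 SD above normal in the single-dose calcium agonist read, cut at about 30% in these data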; note: 0% is about no effect
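Tetracycline-induced HEK293 T-REx cells with force-coupled D2 receptor, plated overnight at 30 C, loaded with no-wash calcium dye. After a 10 s baseline, compound was pin-added and calcium flux read kinetically for 180 s; calcium rises flagged agonists.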
D3 ag: qHTS of D3 Dopamine Receptor Agonist: D3 Dopamine Receptor B-arrestin Agonist Confirmatory Assay; shares compounds with D2 ag-2; DiscoveRx D3 beta-arrestin cells, luminescence, 90 min; Potency, µM (highest dose often 76.9 µM), inactives show at the highest dose activation, hits mostly activators; 2,300 tested, 4% active;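 note: potency is the fitted concentration of half-maximal effect; 100% = dopamine control response; nearly all actives have a fitted effect of over 70% in size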
Target sequence (P35462 whole entry, looked up): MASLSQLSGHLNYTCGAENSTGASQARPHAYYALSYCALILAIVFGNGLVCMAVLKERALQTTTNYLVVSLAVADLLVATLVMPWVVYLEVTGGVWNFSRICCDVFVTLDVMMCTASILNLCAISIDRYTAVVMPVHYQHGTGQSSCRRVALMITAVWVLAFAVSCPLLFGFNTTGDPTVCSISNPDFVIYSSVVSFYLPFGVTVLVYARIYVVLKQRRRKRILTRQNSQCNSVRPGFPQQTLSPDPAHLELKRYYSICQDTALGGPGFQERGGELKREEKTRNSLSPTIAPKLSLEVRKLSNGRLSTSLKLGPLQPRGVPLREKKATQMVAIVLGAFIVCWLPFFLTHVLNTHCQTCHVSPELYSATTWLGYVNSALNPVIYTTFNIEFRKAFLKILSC
D2 ag-3: qHTS of D3 Dopamine Receptor Agonist: D2 Dopamine Receptor B-arrestin Agonist Counterscreen | 2,300 tested, 5.9% active | shares compounds with D2 ag-2 | AID 720507, 2013 | DiscoveRx PathHunter D2 beta-arrestin, luminescence, 90 min; response scale: percent relative to full dopamine signal | Potency, µM (top dose mostly 76.9 µM), for the others: at the top dose activation, hits mostly activators; note: potency is the fitted concentration of half-maximal effect; % of control where 0% means no effect; nearly all actives have a fitted effect of over 70% in size
* hit, by the source's call; ? = inconclusive; / = no result shown. Unless noted, calls come from the whole dose curve; as a rule, active = well fitted activation curve with a large enough effect; inconclusive = small, poorly fitted or top-dose-only effect; inactive = flat fitted curve, though single readings scatter.

SMILES	D2 PAM-1	D2 ag-1	D2 PAM-2	D2 antag	D2 ag-2	D3 ag	D2 ag-3
O=C(O)COc1ccccc1/C=N/NC(=O)C(O)c1ccccc1 (stereo not given)	1.1	-6.4	-5.5	-15.1	0.0	/	/
Cc1cccc(N(C)S(=O)(=O)c2c(C(=O)N3CCCCCC3)c(C)n(C)c2C)c1	-3.3	/	/	/	-1.0	/	/
COc1ccc(CCNC(=O)COC(=O)CCC(=O)c2cccs2)cc1OC	/	1.5	-5.7	/	/	/	/
Cn1c(=O)c2c(nc(NCc3ccccc3)n2Cc2ccccc2)n(C)c1=O	15.4	/	/	/	/	/	/
Cc1ccsc1CCN1C(=O)N(c2ccccc2)C(=O)C1CC(=O)Nc1ccc(Cl)cc1 (stereo not given)	-12.6	/	/	/	0.9	/	/
CCSc1nc2c(c(=O)[nH]1)C(C(C)C)C(C#N)=C(N)O2 (stereo not given)	0.4	-1.6	0.7	-10.0	45.2*	-3.2%	-2.4%
Cn1c(SCC2CCCO2)nnc1-c1ccncc1 (stereo not given)	5.3	0.7	4.1	6.8	-0.5	/	/
CSCCC(=O)N1CC[C@@H](N2CCN(c3ccccc3F)CC2)[C@H](O)C1	3.7	10.6	7.7	44.6*	29.9	21.7%	?
O=C(O)Cc1sc(Nc2ccccc2)nc1-c1ccccc1	0.2	/	/	/	0.0	/	/
C[C@H](NC(=O)c1[nH]cnc1C(=O)N[C@H](C)c1ccccc1)c1ccccc1	9.7	-1.2	-3.0	9.1	-0.2	-8.5%	-4.9%
O=S(=O)(c1ccc(OCC(O)CN2CCN(c3ccccc3O)CC2)cc1)N1CCOCC1 (stereo not given)	-23.8	?	0.6	69.4*	70.7*	?	28.2µM*
COc1cccc(C2=CC(=O)C[C@H](c3ccc(F)cc3)C2)c1	12.3	-2.8	-8.8	3.4	-1.4	-10.4%	-2.6%
O=S(=O)(c1ccc(OCC(O)CN2CCCC2)cc1)N1CCOCC1 (stereo not given)	3.0	1.5	-6.1	2.5	-0.5	/	/
O=C(COC(=O)c1ccc(CNS(=O)(=O)c2ccc(F)c(Cl)c2)cc1)NCC1CCCCC1	-23.1	1.3	-7.8	18.5	68.9*	0.2%	-1.3%
Cc1cccc(CNC(=O)c2cccc(NC(=O)N3CCSc4ncccc43)c2)c1	6.1	/	/	/	0.4	/	/
COc1ccc(OC)c(NCc2nnc(-c3ccccc3)o2)c1	0.3	-1.0	-3.1	-22.3	0.5	/	/
CC(=O)c1cc2c(O)c(O)ccc2o1	-6.8	6.7	12.7	1.9	1.2	?	8.5%
Cc1ccc(N2CCN(C(=O)C3CCC(CNS(=O)(=O)c4ccc(Br)s4)CC3)CC2C)cc1 (stereo not given)	-3.1	/	/	/	0.0	/	/
FC(F)Sc1ccc(NC(=S)N2CCN(c3ccccn3)CC2)cc1	0.8	2.2	-5.6	-14.4	30.6*	?	?
C/C(=N\NC(=O)CN1CCCCC1)c1ccccc1O	-30.1	9.5	-19.4	84.6*	65.2*	10.0%	13.2%
CCCNC(=O)C1(C)CCCN(Cc2ccc3ccccc3c2)C1 (stereo not given)	/	-3.8	-10.8	/	/	/	/
CCc1cccc2c(-c3ccccc3)nc(SCC(=O)Nc3ccc(OC)cc3)nc12	9.5	/	/	/	-1.5	/	/
O=[N+]([O-])c1cccc(-c2ccc(CN3CCN(c4ccccc4)CC3)o2)c1	-21.8	3.5	-16.3	46.8*	51.9*	2.6%	14.2%
Cc1cccc(C)c1OCC(O)CN1CCN(c2ccccc2)CC1 (stereo not given)	-27.9	?	-21.9	86.9*	80.2*	-1.5%	?
O=C(CSCc1cnn(-c2ccccc2)c1-n1cccc1)NCc1ccccc1F	-14.2	/	/	/	0.1	/	/
SMILES	D2 PAM-1	D2 ag-1	D2 PAM-2	D2 antag	D2 ag-2	D3 ag	D2 ag-3
CN1CCN(C(c2ccccc2)c2sc3nc(-c4ccco4)nn3c2O)CC1 (stereo not given)	9.7	/	/	/	-3.8	/	/
COc1ccc(C)cc1NC(=O)c1c2c(nc3ccccc13)C(=O)N(C1CCCCC1)C2	4.2	/	/	/	1.2	/	/
CCc1ccc(Cn2c(CNS(=O)(=O)c3ccc([N+](=O)[O-])cc3)nc3cccnc32)cc1	9.0	/	/	/	-0.3	/	/
COc1cccc(OC)c1OCC(O)CN1CCN(c2ccccc2)CC1 (stereo not given)	-23.8	?	-30.8	115.3*	78.1*	?	?
CC(=O)N1c2ccc(S(=O)(=O)N3CCC(C(=O)Nc4cccc(C)c4)CC3)cc2CC1C (stereo not given)	15.3	-1.5	-35.5	-6.3	-0.6	/	/
CC(C)c1ccc(OCC(O)CN2CCN(c3ccc(F)cc3)CC2)cc1 (stereo not given)	-16.2	/	/	/	28.8	/	/
CC(C)(C)OC(=O)N1CCC(NC(=O)c2[nH]cnc2C(=O)Nc2ccc(Cl)cc2)CC1	5.7	-1.2	-16.0	1.4	1.1	-1.6%	-2.3%
Cc1cccc(CNC(=O)c2cc3cc(S(=O)(=O)N4CCCCC4)ccc3n2C)c1	-0.5	/	/	/	0.5	/	/
CC1CC(=O)Nc2ccccc2N1C(=O)COc1ccc2ccccc2c1 (stereo not given)	/	2.2	1.5	/	/	/	/
CCCn1cc(SCC(=O)NC2CCCC2)c2ccccc21	1.2	-7.8	-14.1	-15.7	-1.0	-17.7%	-1.0%
Nc1nc(CN2CCN(c3ccccn3)CC2)nc(Nc2ccc(Cl)cc2)n1	-27.7	41.2*	55.7*	73.8*	90.4*	-3.0%	17.8µM*
CCOC(=O)[C@H]1[C@H]2COc3cc(OC)ccc3[C@@H]2N2C(=O)CN(Cc3ccco3)C(=O)[C@@]12C	6.0	0.8	-2.1	-4.7	-0.1	-5.3%	-4.1%
CC(=O)Nc1ccc(S(=O)(=O)Nc2cc(-c3cn4ccccc4n3)ccc2C)cc1	-1.7	/	/	/	0.8	/	/
CCOc1cc(N2CCOCC2)c(OCC)cc1NC(=O)COc1cccc(CC)c1	14.4	-1.5	1.0	-33.7	0.3	-9.0%	2.0%
COc1cc(CN2CCN(c3ccccc3F)CC2)cc(OC)c1O	-17.7	?	-1.0	69.8*	60.3*	?	?
O=C(NCCCN1CCN(c2ccccc2F)CC1)C1CCCN(S(=O)(=O)c2cnc[nH]2)C1 (stereo not given)	-18.9	-1.9	12.4	64.7*	67.9*	?	14.9%
